Holding throughout (assay type): functional
For test [1], the target named is Solute carrier family 2, facilitated glucose transporter member 1 (Homo sapiens) (UniProt P11166). In words: ST_JUDE_LEISH: Cytotoxicity at 2uM final concentration against transgenic Leishmania Mexicana promastigotes LmGLUT1 that are glucose transport deficient and complemented with the human glucose transporter GLUT1. Activity is measured by DNA content using SYBR green in vitro.

Test [2] addresses Hexose transporter 1 (Plasmodium falciparum) (UniProt O97467). Kind of test: ST_JUDE_LEISH: Cytotoxicity at 2uM final concentration against transgenic Leishmania Mexicana promastigotes LmPfHT that are glucose transport deficient and complemented with the Plasmodium falciparum hexose transporter. Activity is measured by DNA content using SYBR green in vitro.
Test [3] addresses Glucose transporter (Leishmania mexicana) (UniProt O61059). Kind of test: ST_JUDE_LEISH: Cytotoxicity at 2uM final concentration against transgenic Leishmania Mexicana promastigotes LmGT2 that are glucose transport deficient and complemented with the L. Mexicana glucose transporter 2. Activity is measured by DNA content using SYBR green in vitro.

Chain of Solute carrier family 2, facilitated glucose transporter member 1 (Homo sapiens) (P11166 whole entry): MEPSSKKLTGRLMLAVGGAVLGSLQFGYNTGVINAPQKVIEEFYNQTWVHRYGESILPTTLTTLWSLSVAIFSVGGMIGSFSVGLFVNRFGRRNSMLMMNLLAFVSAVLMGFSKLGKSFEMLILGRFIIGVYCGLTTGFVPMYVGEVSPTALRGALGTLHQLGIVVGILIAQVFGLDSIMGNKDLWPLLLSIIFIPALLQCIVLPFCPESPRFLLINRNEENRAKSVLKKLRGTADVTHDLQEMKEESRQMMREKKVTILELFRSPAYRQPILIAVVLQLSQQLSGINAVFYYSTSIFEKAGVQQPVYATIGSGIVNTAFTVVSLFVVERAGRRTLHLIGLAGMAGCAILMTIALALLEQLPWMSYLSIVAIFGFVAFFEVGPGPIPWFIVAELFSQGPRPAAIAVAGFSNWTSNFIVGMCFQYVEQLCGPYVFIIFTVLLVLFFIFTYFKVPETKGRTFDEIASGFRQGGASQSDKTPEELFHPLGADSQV

As a reminder, the inhibition is the relative decrease from the control value, in per cent. Take `COC(=O)c1cccc(CNCc2cccc(-c3cccc(-c4nc5cc(C(F)(F)F)ccc5[nH]4)c3)c2)c1`: the inhibition was -1.41% in test [1], -2.35% in test [2] and -2.5% in test [3].

For the compound `Cc1ccc2[nH]c3c(NCCCN4CCOCC4)ncnc3c2c1`, the values for the inhibition in test [1], in test [2] and in test [3] were 7.43%, -2.37% and 0.92%, respectively.

Regarding `O=C(Nc1cccc(-c2cccc(-c3nc4cc(C(F)(F)F)ccc4[nH]3)c2)c1)c1csnn1`, the inhibition in test [1] stood at 12.8%; in test [2], 9.97%; in test [3] it was 9.43%.

Regarding `CNS(=O)(=O)c1ccc2c(c1)nc(C1CCN(CC3CCC(NC(=O)/C=C/c4ccc(Cl)c(Cl)c4)CC3)CC1)n2C` (stereo not given), the inhibition in test [1] came out at 11.9%; in test [2], 10.9%; in test [3], 3.47%.

For `CCOc1ccc(NC(C)=O)c(O)c1`, the inhibition in test [1] stood at 5.79%; in test [2] it was 5.38%; in test [3], 3.62%.

On to `Cc1cccc2nc(-c3ccc(-c4ccc(NC(=O)C(C)CN(C)C)cc4)cc3)[nH]c12` (stereo not given), for which the values for the inhibition in test [1], in test [2] and in test [3] were 11.2%, 9.44% and 5.39%, respectively.

For the compound `CS(=O)(=O)N1CC2(CCN(CCC(NC(=O)NCc3ccc(Cl)c(Cl)c3)c3ccc(Cl)c(Cl)c3)CC2)c2ccccc21` (stereo not given), the inhibition in test [1] is 0.66%; in test [2], -2.55%; in test [3], -1.75%.

On to `CS(=O)(=O)c1ccc(CNCc2ccc(-c3cccc(-c4nc5cc(C(F)(F)F)ccc5[nH]4)c3)cc2)cc1`, for which the inhibition in test [1] was 3.2%; in test [2], 3.79%; in test [3], 1.5%.

Take `COc1cc(-c2nc(C(C)(C)CN)[nH]c2-c2ccncc2)ccc1Br`: the inhibition in test [1] amounted to 7.38%; in test [2] it was 11.3%; in test [3], 4.8%.

Turning to `COc1ccc2nccc([C@@H](O)CN3CCC(NCc4ccc5nc[nH]c(=O)c5c4)CC3)c2c1`, the inhibition in test [1] was 1.63%; in test [2], -1.56%; in test [3], -1.45%.

Take `COCCn1c(-c2nc(-c3ccc(F)cc3)cnc2N)nc2ccccc21`: the inhibition in test [1] was 0.54%; in test [2] it was -2.08%; in test [3], -0.94%.

As to `Cc1nc2nc(N)nc(N)c2c(C)c1Cc1ccccc1Cl`, the inhibition in test [1] was found to be 9.22%; in test [2], 12.6%; in test [3] it was 7.89%.

With `N#Cc1ccc(CN2CCC(Oc3ccc(NC(=O)c4ccsc4)cc3Cl)C2)cc1` (stereo not given), the inhibition came out at 8.19% in test [1], 11.8% in test [2] and 8.45% in test [3].

Turning to `Cn1c(Sc2ncnc3sccc23)nc2ccccc21`, the inhibition was 2.32% in test [1], 2.23% in test [2] and 2.32% in test [3].

For `CN1CCN(CCCN(Cc2cccc(-c3ccc(CNCc4ccc5c(c4)OCO5)cc3)c2)C(=O)Nc2ccccc2)CC1`, the inhibition turned out to be 1.77% in test [1], 4.4% in test [2] and 1.33% in test [3].

For `N#Cc1cccc(NC(=O)Nc2cccc(-c3cccc(-c4nc5cc(C(F)(F)F)ccc5[nH]4)c3)c2)c1`, the inhibition was determined as 2.08% in test [1], 1.85% in test [2] and 3.18% in test [3].

Take `COc1ccc(-c2cccc(NC(=O)c3cccc(C#N)c3)c2)cc1CN1CCN(C)CC1`: the values for the inhibition in test [1], in test [2] and in test [3] were 4.2%, 2.19% and 3.24%, respectively.

As to `O=C(NCC1CN(Cc2ccc(N3CCCC3)o2)CCCO1)c1ccc2c(c1)OCO2` (stereo not given), the figures for the inhibition in test [1], in test [2] and in test [3] were -0.31%, 0.65% and 2.95%, respectively.

`O=C1OC2(CCN(C(=O)c3ccc(-n4cnnn4)cc3)CC2)CN1Cc1ccc(Cl)c(Cl)c1`: the inhibition was determined as 2.26% in test [1], 3.05% in test [2] and 5.35% in test [3].

For `Oc1cccc2c1CC(NCc1ccccc1)CC2` (stereo not given), the inhibition amounted to 1.86% in test [1], 1.22% in test [2] and 2.32% in test [3].

For the compound `CC(C)(C)c1ccc(CN2CCC(CNC(=O)c3cc(-c4cccc(F)c4)cs3)C2)cc1` (stereo not given), the inhibition in test [1] is 4.3%; in test [2], 4.53%; in test [3], 4.16%.

As to `O=C(NCC1CC1)C1CCN(C(c2ccc(Cl)cc2)c2ccc(Cl)cc2)CC1`, the inhibition in test [1] was 0.44%; in test [2] it was 1.5%; in test [3] it was -2.15%.

Turning to `CC(C)c1cccc(OCC2CCN(c3ncc(C(=O)Nc4ccccc4)cc3Cl)CC2)c1`, the inhibition in test [1] was 2.96%; in test [2], 1.07%; in test [3], -2.66%.

Regarding `O=C(c1csc(-c2cccnc2)n1)N1CCc2cc3nccc(N4CCN5CCC[C@H]5C4)c3cc21`, the inhibition in test [1] was determined as 15%; in test [2] it was 8.81%; in test [3] it was 5.59%.

In the case of `CS(=O)(=O)c1ccc(CNCc2ccc(-c3ccc(-c4nc5cc(C(F)(F)F)ccc5[nH]4)cc3)cc2)cc1`, the inhibition in test [1] amounted to 2.96%; in test [2], 1.96%; in test [3], 2.3%.

Source of the values: ChEMBL document CHEMBL3433997, “St. Jude Leishmania screening dataset” (2016).
